T cruzi growth-1: T. cruzi intracellular proliferation inhibitors, primary screen, cell-based, beta-gal Tulahuen parasites, NIH3T3 host, luminescence | inhibition, % at 8.34 µM | hit rate 5.9% among 77,000 | T. cruzi beta-gal in NIH3T3, GalScreen luminescence, 90 h;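 active = mean inhibition above about 93%, with at least 55% of replicates each passing it, limit read from the data, passing the limit was not always enough; inconclusive = only one of those two conditions holds; inactive = neither condition holds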
C diff growth: C. difficile growth inhibitors, primary screen, HTS; Clostridium difficile clinical isolate growth, OD600, 24 h; active compounds read low; growth activity, negative = inhibition, % at 16 µg/mL (by protocol); hit rate 0.25% among 86,000; AID 1259249, 2017;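 active = mean growth activity at or below -80% and every replicate also at or below -80%; inconclusive = mean at or below -80% but some replicate above -80%; inactive = mean growth activity above -80%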;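 also: 0% = DMSO wells and -100% = levofloxacin 16 µg/mL wells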
T cruzi growth-2: T. cruzi intracellular proliferation inhibitors, confirmation, cell-based, NIH3T3 host, beta-gal parasite, luminescence, cherry-pick; shares compounds with T cruzi growth-1; T. cruzi beta-gal in NIH3T3, GalScreen luminescence, 90 h; inhibition, % at 8.35 µM; hit rate 72% among 5,600; AID 651739, 2012;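 active = mean replicate inhibition above about 95% and at least 55% of replicates individually reaching it, limit read from the data; inconclusive = only one of the two criteria is met; inactive = neither criterion is met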
T cruzi growth-3: inhibitors of intracellular T. cruzi replication, confirmation, NIH3T3 host cells, beta-gal parasites, cherry-pick, set 2 | shares compounds with T cruzi growth-1 | T. cruzi beta-gal in NIH3T3, GalScreen luminescence, 90 h | inhibition, % at 2.09 µM | hit rate 21% among 5,600;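 active = mean inhibition above about 95%, with at least 55% of replicates also reaching it, limit read from the data; inconclusive = meets just one of the two conditions; inactive = meets neither condition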;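 also: plate controls were neutral control median for no effect and positive control median for full effect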
3T3 cytotox: cytotoxicity in mouse NIH/3T3 fibroblasts, confirmation, cytotoxicity control for T. cruzi proliferation inhibitor project, cell-based, cherry-pick, single point; shares compounds with T cruzi growth-1; NIH/3T3 viability, CellTiter-Glo ATP luminescence, 90 h; cytotoxicity (signal decrease), % at 8.35 µM; hit rate 14% among 5,600; AID 651742, 2012;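 active = mean signal decrease across replicates above about 35% based on untreated-well scatter, with enough replicates individually passing, limit read from the data; inconclusive = no rule stated though some were filed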;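 also: 0% = median of neutral control wells and 100% = median of positive control wells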
NIH3T3 tox 2: NIH/3T3 fibroblast cytotoxicity, confirmation, cytotoxicity control, cell-based, cherry-pick, single point, set 2 | shares compounds with T cruzi growth-1 | AID 651744, 2012 | NIH/3T3 viability, CellTiter-Glo ATP luminescence, 90 h | hit rate 56% among 5,600 | inhibition, % at 24.9 µM;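 active = mean loss of cell viability signal at or above a set limit, and enough replicates individually reaching it; inconclusive = meets only the mean limit or only the replicate share; inactive = meets neither condition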;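 also: 0% = median of neutral control wells and 100% = median of positive control wells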
Numbers without * were called inactive; ? = inconclusive; / = no result shown. The entries come from a sample that favours hits as a whole.

SMILES	T cruzi growth-1	C diff growth	T cruzi growth-2	T cruzi growth-3	3T3 cytotox	NIH3T3 tox 2
C/C=C/c1ccc([C@@H]2[C@H](CO)N(C(=O)c3ccccn3)C23CN(CCC(F)(F)F)C3)cc1	/	-9	/	/	/	/
C[C@@H]1CN([C@@H](C)CO)C(=O)c2cc(C#CCC3CCCC3)cnc2O[C@@H]1CN(C)C(=O)CN(C)C	/	3	/	/	/	/
Cc1noc(C)c1S(=O)(=O)Nc1ccc2c(c1)C(=O)N([C@@H](C)CO)C[C@@H](C)[C@@H](CN(C)Cc1ccc(C(=O)O)cc1)OCCCC[C@H](C)O2	-25	5	/	/	/	/
Cc1cccc(S(=O)(=O)N2CCCCN3[C@H](CO)[C@H](c4ccc(C#C[C@H](C)O)cc4)[C@H]3C2)c1	106*	6	?	36	33	41*
C[C@@H]1CN([C@H](C)CO)S(=O)(=O)c2ccc(-c3ccc(F)cc3)cc2O[C@@H]1CN(C)C(=O)Nc1ccc(F)cc1	120*	/	107*	66	7	49*
COCC#Cc1ccc2c(c1)O[C@@H](CN(C)Cc1ccncc1)[C@@H](C)CN([C@H](C)CO)S2(=O)=O	?	2	105*	72	10	8
C/C=C/c1ccc(C2[C@H]3CNC[C@@H]2N3C(=O)NC(C)C)cc1 (stereo partly specified)	/	-3	/	/	/	/
Cc1ccc(S(=O)(=O)Nc2ccc3c(c2)C(=O)N([C@@H](C)CO)C[C@H](C)[C@@H](CN(C)S(=O)(=O)c2ccc(F)cc2)OCCCC[C@@H](C)O3)cc1	/	-9	/	/	/	/
Cc1cccc(-c2ccc([C@H]3[C@H]4CN(S(=O)(=O)c5ccccc5C)CCCCN4[C@H]3CO)cc2)c1	103*	-7	106*	92	2	38*
O=C(Nc1ccc(C(F)(F)F)cc1)N[C@H]1CC[C@H](CCNC(=O)c2ccccc2F)O[C@H]1CO	5	1	/	/	/	/
C[C@H](CO)N1C[C@H](C)[C@H](CN(C)Cc2ccc(-c3ccccc3)cc2)Oc2ccc(NS(=O)(=O)c3cccs3)cc2C1=O	56	8	/	/	/	/
COc1ccccc1S(=O)(=O)N1C[C@H](O)COC[C@H]2O[C@H](CC(=O)O)CC[C@@H]21	46	/	/	/	/	/
CS(=O)(=O)N1CCCCN2[C@H](C1)[C@@H](c1ccc(C#Cc3ccccn3)cc1)[C@@H]2CO	104*	-6	112*	45	6	1
Cc1ccccc1-c1ccc([C@@H]2[C@H]3CN(S(=O)(=O)c4cn(C)cn4)CCCCN3[C@H]2CO)cc1	126*	-6	51	27	1	26*
N#Cc1cccc(-c2ccc3c(c2)[C@H]2[C@H](CCN2C(=O)c2ccc4c(c2)OCO4)[C@@H](CO)N3)c1	97*	-4	103*	100*	10	37*
C[C@@H]1CN([C@H](C)CO)C(=O)c2cccc(NC(=O)C3CC3)c2O[C@@H]1CN(C)C(=O)Nc1cccc2ccccc12	34	3	/	/	/	/
C[C@H](CO)N1C[C@H](C)[C@@H](CN(C)C(=O)Nc2ccc(C(F)(F)F)cc2)Oc2c(NC(=O)CCCCCC(=O)Nc3ccccc3N)cccc2C1=O	/	8	/	/	/	/
C[C@H]1CN([C@@H](C)CO)C(=O)c2cccc(N(C)C)c2O[C@@H]1CN(C)Cc1ccc(Cl)c(Cl)c1	100*	-19	108*	47	16	103*
C[C@@H]1CN([C@H](C)CO)S(=O)(=O)c2ccc(C3=CCCC3)cc2O[C@H]1CN(C)C(=O)Cc1ccncc1	73	0	/	/	/	/
COc1ccc(CNC(=O)C[C@H]2CC[C@H]3[C@H](COc4ccc(NC(C)=O)cc4C(=O)N3C)O2)cc1	-2	16	/	/	/	/
CCS(=O)(=O)N1CCC2(CC1)CN(C(=O)Nc1c(C)noc1C)[C@H](CO)c1[nH]c3cc(OC)ccc3c12	/	-1	/	/	/	/
CO[C@@H](C(=O)N(C)C[C@H]1OCc2ccccc2-c2c(n(C)c3ccccc23)C(=O)N([C@@H](C)CO)C[C@@H]1C)c1ccccc1	17	-5	/	/	/	/

High-throughput results from PubChem.
